RXFP1 antagonist: qHTS Assay for Antagonists of the Relaxin Receptor RXFP1. HEK293-RXFP1, relaxin-stimulated cAMP HTRF, 30 min; active compounds read low. activity change, negative = inhibition, % at 57.5 µM. AID 1259400, 2018. 350,000 compounds, 0.59% hits;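 active = activity change of -60% or lower, but not beyond a set lower limit; inconclusive = change between -60% and -40%, or beyond the set limit; inactive = change above -40%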; note: % is set by controls: 0 for no effect and ±100 for the full control effect
Target sequence (Q9HBX9 whole entry, looked up): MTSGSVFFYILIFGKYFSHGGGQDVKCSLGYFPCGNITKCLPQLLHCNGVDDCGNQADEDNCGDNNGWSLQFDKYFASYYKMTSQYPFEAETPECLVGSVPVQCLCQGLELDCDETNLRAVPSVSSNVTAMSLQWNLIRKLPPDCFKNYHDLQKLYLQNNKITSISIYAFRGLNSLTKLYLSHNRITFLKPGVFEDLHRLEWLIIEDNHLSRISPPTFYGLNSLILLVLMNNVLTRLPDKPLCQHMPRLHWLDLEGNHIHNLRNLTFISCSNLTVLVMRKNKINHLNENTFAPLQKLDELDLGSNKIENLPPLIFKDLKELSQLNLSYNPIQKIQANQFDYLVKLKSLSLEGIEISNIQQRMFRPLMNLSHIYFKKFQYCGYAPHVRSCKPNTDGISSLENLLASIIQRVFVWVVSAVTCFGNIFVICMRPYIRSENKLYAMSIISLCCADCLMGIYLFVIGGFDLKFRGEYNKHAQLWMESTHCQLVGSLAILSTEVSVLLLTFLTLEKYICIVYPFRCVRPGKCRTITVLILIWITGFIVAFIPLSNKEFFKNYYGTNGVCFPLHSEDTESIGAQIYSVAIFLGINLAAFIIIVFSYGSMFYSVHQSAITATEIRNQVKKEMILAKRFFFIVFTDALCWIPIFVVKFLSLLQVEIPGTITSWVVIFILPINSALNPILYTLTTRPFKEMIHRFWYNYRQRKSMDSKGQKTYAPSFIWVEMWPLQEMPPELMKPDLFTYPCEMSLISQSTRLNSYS
gsp antagonist: qHTS for Antagonists of gsp, the Etiologic Mutation Responsible for Fibrous Dysplasia/McCune-Albright Syndrome: qHTS; gsp-mutant cells, cAMP HTRF, 30 min; 340,000 compounds, 0.4% hits; Potency, µM (doses to about 76.9 µM), for inactives: at the top dose activity change, negative = inhibition, usual class: inhibitors; AID 624288, 2012; calls by dose curve; cell line not stated here;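 note: intracellular cAMP measured with PDE inhibitor Ro 20-1724 present during compound exposure; potency is the fitted concentration of half-maximal effect; % is set by controls: 0 for no effect and ±100 for the full control effect; nearly all actives have a fitted effect of over 65% in size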
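HTRF cAMP read-out (cAMP-d2 plus anti-cAMP antibody-K in lysis buffer, 30 min RT). Before lysis, cells are exposed to compounds with […] for 30 min at 37C in DPBS containing Ca/Mg, BSA and Tween 20.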
Giardia killer: Small Molecules that selectively kill Giardia lamblia: qHTS; Giardia lamblia trophozoite viability; activity change, % at 7.66 µM, hits read low; 340,000 compounds, 0.15% hits; in the data active = activity change below about -80%; inconclusive = between about -30% and that limit;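 note: parasites exposed to compound for two days anaerobically before the ATP read; % is set by controls: 0 for no effect and ±100 for the full control effect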
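Viability, read as ATP luminescence: trophozoites at 100 cells/well, compound added, 48 hrs anaerobic at 37 deg C, then 15-30 min room-temperature development before reading.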
Coupling enz: qHTS Assay for Inhibitors of Fructose-1,6-bisphosphate Aldolase from Giardia Lamblia: Coupling assay counterscreen | coupling enzyme system counterscreen, AmpLite Red fluorescence | activity change, negative = inhibition, % at 58.2 µM, hits read low | 290,000 compounds, 0.67% hits | AID 2472, 2010; in the data active = activity change below about -30%; note: % is set by controls: 0 for no effect and ±100 for the full control effect
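Compounds tested against the coupling enzymes alone at 57.5 uM final; readout was AmpLite Red fluorescence (525/598 nm) after 20 min at RT.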
gsp ag: qHTS for Agonist of gsp, the Etiologic Mutation Responsible for Fibrous Dysplasia/McCune-Albright Syndrome: qHTS; gsp mutant cells, cAMP HTRF, 30 min; Potency, µM (series often up to 76.9 µM), inactives show at the highest dose activation (cAMP increase), hits mostly activators; 340,000 compounds, 0.13% hits; AID 624287, 2012; active = well fitted activation curve with a large enough effect; inconclusive = small, poorly fitted or top-dose-only effect, or another doubt; inactive = no such curve, though single readings can be large or run the other way; cell line not stated here;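 note: phosphodiesterase inhibitor Ro 20-1724 added with compounds to block cAMP breakdown; potency is the fitted concentration of half-maximal effect; nearly all actives have a fitted effect of over 60% in size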
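Cells stably selected in G418 were plated at 2000/well, grown 16-24 hr, then given compounds in DMSO with the PDE inhibitor […] (300 uM solution added) for 30 min at 37C; cAMP was read by HTRF.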
RXFP1 ag: qHTS Assay for Agonists of the Relaxin Receptor RXFP1. Relaxin receptor 1 (Homo sapiens), Q9HBX9. Potency, µM (top dose mostly 57.5 µM), without a hit: at the highest dose activation, actives largely listed as activators. HEK293T-RXFP1 cAMP TR-FRET, 30 min; response scale: percent of porcine relaxin response, buffer zero. 370,000 compounds, 0.3% hits. AID 2676, 2010; active = well fitted activation curve with a large enough effect; inconclusive = small, poorly fitted or top-dose-only effect; note: potency is the fitted concentration of half-maximal effect; % is set by controls: 0 for no effect and ±100 for the full control effect; nearly all actives have a fitted effect of over 60% in size
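cAMP rise read by TR-FRET after 30 min, 37C compound exposure (up to 58 uM) in RXFP1-transfected HEK293 cells with Ro 20174 present. EC50 from Hill-equation fits, with 29 nM porcine relaxin as 100% and buffer as basal.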
An asterisk follows results filed as active; ? = inconclusive; · = no result given; ! = not confirmed by another sample; [ ] = remark or other dose. Sampled rows, rich in hits. Any-hit rate of the full collection: about 1.6%.

SMILES	RXFP1 antagonist	gsp antagonist	Giardia killer	Coupling enz	gsp ag	RXFP1 ag
CCc1ccc(OCC(=O)NNC(=O)C2CCN(c3ncnc4sc(C)c(C)c34)CC2)cc1	-14	-4%	2	·	-12%	1%
COc1ccc(CC(=O)Nc2nc(-c3ccc(F)c(F)c3)cs2)cc1	-32	?	-13	0	0%[15.4 µM]	-3%
NS(=O)(=O)c1cccc2c1c([N+](=O)[O-])cc1nc(O)c(O)nc12	·	2%	5	-25	·	0%
CS(=O)(=O)c1ccc(C(=O)OCC(=O)N2CCc3ccccc32)cc1[N+](=O)[O-]	·	·	1	·	·	·
O=C(CCN1CCN(c2ccccc2)CC1)N/N=C/c1ccc(O)c(O)c1O	-3	2%	-1	-40*	15%	0%
O=[N+]([O-])c1ccc2c(c1)N([O-])C1(CCCCC1)[N+]2=O	-8	?	-1	-51*	10%[15.4 µM]	0%
C=CCOC(=O)C1=C(C)NC(=O)NC1c1cc2c(cc1Br)OCO2 (stereo not given)	3	10%	13	0	2%	-1%
COc1ccccc1Nc1nc(C)cc(C)c1C(N)=O	-2	-3%	-4	1	-28%	1%
COc1ccc2c(c1)CC/C(=C\Nc1ccc3c(c1)OCO3)C2=O	4	?	-14	-49*	-4%	0%
CCc1ccc(NC(=O)CSc2nc(-c3ccccc3)c(C#N)c(=O)[nH]2)cc1	5	·	·	·	·	25µM*
O=[N+]([O-])c1ccc(Cl)c(S(=O)(=O)Nc2ccc3cn[nH]c3c2)c1	7	-4%	12	·	-45%	·
O=C(Nc1ccccc1C(=O)NC1CC1)c1ccc([N+](=O)[O-])o1	10	7%	?	·	6%[15.4 µM]	4%
Cn1cccc1Cc1nnc(SCC(=O)Nc2ccc(F)cc2F)n1-c1ccc(F)cc1	·	-3%	11	5	-35%	0%
Cc1ccc(S(=O)(=O)N2CCOC2CNC(=O)C(=O)NCc2ccccn2)cc1 (stereo not given)	-2	-8%	-4	·	0%	-1%
COc1cc(/C=N/NC(=O)c2ccncc2)ccc1OC(=O)c1cccc(Br)c1	-72*	-25%	-1	-2	-1%	-2%
CC(NCc1ccc([N+](=O)[O-])cc1)C1COc2ccccc2O1 (stereo not given)	-5	14%	26	5	-3%	2%
O=c1[nH]c(=O)n(Cc2ccco2)c2c1C(C(F)(F)F)(C(F)(F)F)N=C(c1ccc(F)cc1)N2	5	?	4	3	-6%	2%
COc1ccc(C(=O)N2C=Cc3ccccc3C2C#N)cc1 (stereo not given)	0	·	·	·	7%	·
COc1ccccc1NC(=O)c1ccccc1Oc1ccccc1	-17	5.6µM*	6	3	-7%	-1%
COCCNC(=O)CN(Cc1ccc(OC)cc1)C(=O)CCC(=O)Nc1nccs1	6	6%	20	-1	-57%	3%
COC(=O)C1=C(C)NC(C)=C(C(=O)OC)C1c1ccccc1[N+](=O)[O-]	-12	26%	3	-78*!	·	5%
CCOC(=O)CCN1C(=O)[C@H]2[C@H]3[C@H](O)[C@H](O)C/C(=N/OC[C@@H](O)COCc4ccco4)[C@H]3CC[C@@H]2C1=O	·	·	·	-1	·	·
Cn1c2c(c(=O)n(C)c1=O)C1(C(=O)Nc3ccccc31)C(C#N)=C(N)O2 (stereo not given)	6	2%	-4	-54*	31%	0%
O=C(Nc1ccccc1F)c1ccc([N+](=O)[O-])s1	-3	0%	?	3	10%[15.4 µM]	1%
COc1cccc(CN(C)C(=O)CSCC(=O)Nc2ccc(C)cc2)c1OC	-23	-5%	-9	·	-1%[15.4 µM]	0%
SMILES	RXFP1 antagonist	gsp antagonist	Giardia killer	Coupling enz	gsp ag	RXFP1 ag
Cc1cccc(C(C)C)c1NC(=O)Cc1ccc(S(=O)(=O)N2CCOCC2)s1	-5	9%	7	·	?	0%
O=S(=O)(c1ccc2ncsc2c1)N1CCN(c2nc(-c3cccs3)nc3ccccc23)CC1	·	·	-22	·	·	·
COc1ccccc1CN1COc2ccc3c(oc(=O)c4ccccc43)c2C1	-2	·	·	·	·	18µM*
CC(C)NC(=O)C1CCN(C(=O)c2cc3sccc3n2Cc2ccc(F)cc2)CC1	-10	32µM*	2	0	2%	1%
COc1ccccc1N1CCN(C(=O)CCCn2c(=S)[nH]c3ccccc3c2=O)CC1	-65*	·	·	·	1%	·
CCSc1nc2n(n1)C(c1ccc(C(=O)O)cc1)C(C(=O)Nc1ccccc1C)=C(C)N2 (stereo not given)	-2	·	·	·	·	4%
CC1CCN(C(=O)c2ccc(NC3=C(Cl)C(=O)N(Cc4ccccc4)C3=O)cc2)CC1	-34	?	2	·	-7%	-1%
CC(/C=N/NC(=O)c1cc(-c2ccncc2)nc2ccccc12)=C\c1ccco1	-8	9%	22	-40*	16%	4%
COc1cc(C2(c3ccc(O)c(OC)c3)C(=O)N(C)c3ccc(C)cc32)ccc1O	-3	0%	1	·	-13%	·
CCS(=O)(=O)N1CCc2cc(C(=O)Nc3cc(C(F)(F)F)ccc3Cl)ccc21	·	·	·	·	·	-1%
O=C(NN1C(=O)c2ccccc2NC1c1ccc([N+](=O)[O-])o1)c1ccccc1 (stereo not given)	-26	5%	-85*	-7	-19%	1%
Cn1c(SCC(=O)NCc2ccc3c(c2)OCO3)nnc1-c1cc2ccccc2cc1O	-10	40µM*	1	-3	?	1%
Cc1cccc(OCC(=O)N/N=C/c2ccc(N(C)C)cc2)c1	-102*	-13%	-13	2	21%	-1%
CS(=O)(=O)c1ccccc1-c1nnc(NC(=O)c2cccc(N3C(=O)CCC3=O)c2)o1	-76*	7%	8	·	-14%[15.4 µM]	0%
COc1cc(/C=C(\NC(C)=O)C(=O)N2CCCCC2)ccc1OC(C)=O	6	-11%	4	2	-36%	0%
Fc1ccccc1Nc1nc2c(s1)CCc1ccccc1-2	·	·	·	-69*	·	2%
COc1ccc(-c2ocnc2C(=O)N2CCN(C(=O)C(c3ccccc3)c3ccccc3)CC2)cc1	-5	25µM*	-5	9	-8%[15.4 µM]	4%
CCN(CC)CCOc1ccc(C(O)(Cc2ccc(Cl)cc2)c2ccc(C)cc2)cc1 (stereo not given)	-91*	·	·	0	·	·
CCOC(=O)COc1cc(OCC(=O)OCC)c2c3c(c(=O)oc2c1)CCCC3	16	?	-6	0	11µM*	-2%
O=C1CCCc2c1sc1nc3n(c(=O)c21)CCCCC3	7	15%	-4	4	25%	3%
